This is an account of results in PubChem BioAssay.

In assay [1] the test system is Plasmodium falciparum Sir2 (PF13_0152, Sir2A). In words: Plasmodium falciparum Sir2A binding compounds – biochemical, small-molecule microarray, 635 nm fluorescence, primary screen (AID 1098).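 Further: score merges spot fluorescence intensity with its signal-to-noise ratio.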 The settings on record: fluorescence 635 nm, higher = more signal.
The nature of assay [2]: probe aDKK1 binding to arrayed compounds – biochemical, biotinylated probe, 635/667 nm fluorescence, primary screen (AID 1099).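 Further: score merges 667nm spot fluorescence with signal to noise across triplicate slides.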 Conditions: small-molecule microarray, higher = more signal.
Assay [3] in a line: probe aCHRDL2 binding to arrayed compounds – biochemical, biotinylated probe, 635/667 nm fluorescence, primary screen (AID 1100). Conditions: small-molecule microarray, higher = more signal.
Assay [4] can be described thus: change in splice reporter luminescence, either direction, cell-based, HEK293, spliceosome inhibition project, primary screen (AID 1101).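 Further: HEK293 cells carrying a splicing-competent luciferase reporter gene; test concentration not given here.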 Conditions: HEK293 splicing luciferase reporter, 24 h, higher = more signal, called active from +8 up or from −8 down. (In general: In a reporter assay the amount or activity of a reporter protein is the signal.)
The target in assay [5] is Fibroblast growth factor 10 (Homo sapiens) (UniProt O15520). In words: compounds binding fibroblast growth factor 10 – biochemical, small-molecule microarray, 635 nm fluorescence, primary screen (AID 1102). The settings on record: FGF10 binding, fluorescence 635 nm, higher = more signal.
Sequence of Fibroblast growth factor 10 (Homo sapiens) (O15520 whole entry, looked up): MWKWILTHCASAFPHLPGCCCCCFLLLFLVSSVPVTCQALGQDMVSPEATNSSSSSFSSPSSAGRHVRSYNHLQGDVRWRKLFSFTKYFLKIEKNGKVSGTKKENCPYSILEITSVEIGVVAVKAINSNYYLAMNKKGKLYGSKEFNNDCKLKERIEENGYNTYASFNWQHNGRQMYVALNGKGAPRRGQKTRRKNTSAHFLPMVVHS
The test system of assay [6] is glycogen synthase kinase-3 (GSK3A per assay name; protocol says GSK3B). Description: compounds binding glycogen synthase kinase-3 – biochemical, small-molecule microarray, 635 nm fluorescence, GSK3A, primary screen (AID 1103). Further: the record names both GSK3A and GSK3B. Conditions: fluorescence 635 nm, higher = more signal.
Assay [7] concerns the target Epidermal growth factor receptor (Homo sapiens) (UniProt P00533). Description: compounds binding epidermal growth factor receptor – biochemical, small-molecule microarray, 635 nm fluorescence, primary screen (AID 1104).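 Further: score merges 667 nm emission intensity with spot signal to noise over triplicate slides.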 The settings on record: EGFR binding, higher = more signal.
For assay [8], the target named is Follistatin-related protein 3 (Homo sapiens) (UniProt O95633). In words: compounds binding follistatin-related protein 3 – biochemical, small-molecule microarray, 635 nm fluorescence, primary screen (AID 1105).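 Further: score merges emission near 667 nm and signal to noise per printed spot across three slides.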 Conditions: FSTL3 binding, higher = more signal.
Sequence of Follistatin-related protein 3 (Homo sapiens) (O95633 whole entry, looked up): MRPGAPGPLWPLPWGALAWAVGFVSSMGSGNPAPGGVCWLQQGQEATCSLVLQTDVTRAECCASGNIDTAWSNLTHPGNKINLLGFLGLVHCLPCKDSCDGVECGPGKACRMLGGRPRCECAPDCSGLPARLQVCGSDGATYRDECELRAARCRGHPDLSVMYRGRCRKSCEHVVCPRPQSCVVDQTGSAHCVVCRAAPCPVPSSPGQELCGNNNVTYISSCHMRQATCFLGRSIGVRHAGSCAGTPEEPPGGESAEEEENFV
Assay [9] concerns the target Dickkopf-related protein 1 (Homo sapiens) (UniProt O94907). In words: small molecules binding DKK1 protein – biochemical, small-molecule microarray, 635 nm fluorescence scan, primary screen (AID 1106).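 Further: score merges emission near 667 nm with signal to noise over three replicate slides.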 The settings on record: higher = more signal.
In assay [10] the test system is Inhibin beta A chain (activin A). Description: small molecules binding activin A – biochemical, small-molecule microarray, 635 nm fluorescence scan, primary screen (AID 1107).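 Further: mouse activin A protein probed at 4.33 µg/mL on printed slides; score merges bound-protein fluorescence near 667 nm with spot signal-to-noise.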 Conditions: INHBA, higher = more signal.
Assay [11] has as its system Human papillomavirus type 1a protein E7 (residues 44-93). Description: small molecules binding HPV E7 44-93 – biochemical, small-molecule microarray, residues 44-93, 635 nm fluorescence, primary screen (AID 1108).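 Further: E7 fragment applied at 1 µg/mL in TBST for 1 h at 4 C; score combines spot fluorescence with its signal to noise ratio.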 The settings on record: fluorescence 635 nm, higher = more signal.
Assay [12] is described as follows: hepatitis C replication reporter changes, two-sided – Huh7 cells, luciferase reporter, HCV replication inhibitor project, primary screen (AID 1109).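 Further: huh7 hepatoma cells harbouring a luciferase neomycin HCV replicon reporter; luciferase luminescence as measure of HCV replicon replication; test concentration not given here.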 Conditions: Huh7 HCV replicon luciferase reporter, 48 h; higher = more signal.
The target in assay [13] is Left-right determination factor 2 (Homo sapiens) (UniProt O00292). Description: small molecules binding LEFTY2 protein – biochemical, small-molecule microarray, 635 nm fluorescence scan, primary screen (AID 1110). The settings on record: higher = more signal.
Sequence of Left-right determination factor 2 (Homo sapiens) (O00292 whole entry, looked up): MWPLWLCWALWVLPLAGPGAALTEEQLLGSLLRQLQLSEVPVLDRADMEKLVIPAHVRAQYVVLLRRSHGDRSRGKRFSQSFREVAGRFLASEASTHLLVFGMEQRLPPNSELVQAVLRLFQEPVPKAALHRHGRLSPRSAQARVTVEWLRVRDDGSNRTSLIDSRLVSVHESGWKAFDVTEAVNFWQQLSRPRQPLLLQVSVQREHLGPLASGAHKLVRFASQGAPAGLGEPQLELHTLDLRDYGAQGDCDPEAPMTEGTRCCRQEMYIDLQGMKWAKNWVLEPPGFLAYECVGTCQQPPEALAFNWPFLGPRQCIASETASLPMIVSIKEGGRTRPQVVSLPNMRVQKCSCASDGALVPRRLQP
The target of assay [14] is Calmodulin-1 (Homo sapiens) (UniProt P0DP23). Description: small molecules binding calmodulin-1 with EGTA – biochemical, small-molecule microarray, Cy5-labelled CALM1, profiling panel (AID 1111).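 Further: labelled calmodulin applied in Tris saline Tween buffer holding calcium plus EGTA and DTT.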 Conditions: Cy5-CALM1 binding fluorescence, higher = more signal.
Assay [15] has the same target. Description: small molecules binding Ca-loaded calmodulin-1 – biochemical, small-molecule microarray, Cy5-labelled CALM1, plus calcium, artefact control for SMM control-protein annotation, profiling panel (AID 1112).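 Further: score merges spot fluorescence with signal to noise from triplicate slides.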 Conditions: Cy5-CALM1 binding fluorescence, higher = more signal.
Assay [16] is described as follows: probe aWnt5a binding to arrayed compounds – biochemical, biotinylated probe, 635/667 nm fluorescence, primary screen (AID 1113).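 Further: score merges 667 nm fluorescence intensity with signal-to-noise per printed feature.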 The settings on record: small-molecule microarray, higher = more signal.
The nature of assay [17]: probe aShh binding to arrayed compounds – biochemical, biotinylated probe, 635/667 nm fluorescence, primary screen (AID 1114).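 Further: probe is biotin-labelled aShh protein from a stem cell growth factor screen; measures binding of labelled protein to compounds printed on the slide; score merges feature fluorescence at 667 nm with signal-to-noise.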 The settings on record: small-molecule microarray, higher = more signal.
Assay [18] is described as follows: probe aNog binding to arrayed compounds – biochemical, biotinylated probe, 635/667 nm fluorescence, primary screen (AID 1115).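 Further: probe is biotinylated aNog protein used at 0.15 µg/mL for 1 h at 4 C; z-score combines 667 nm fluorescence of each spot with its signal to noise.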 Conditions: small-molecule microarray, higher = more signal.
Assay [19] deals with Torsin-1A-interacting protein 1 (Homo sapiens) (UniProt Q5JTV8). In words: compound microarray binding of lysate hLAP1 – cell lysate, small-molecule microarray, COS7 lysate, 635/667 nm fluorescence, primary screen (AID 1116). Conditions: 635 nm fluorescence, higher = more signal.
Sequence of Torsin-1A-interacting protein 1 (Homo sapiens) (Q5JTV8 whole entry, looked up): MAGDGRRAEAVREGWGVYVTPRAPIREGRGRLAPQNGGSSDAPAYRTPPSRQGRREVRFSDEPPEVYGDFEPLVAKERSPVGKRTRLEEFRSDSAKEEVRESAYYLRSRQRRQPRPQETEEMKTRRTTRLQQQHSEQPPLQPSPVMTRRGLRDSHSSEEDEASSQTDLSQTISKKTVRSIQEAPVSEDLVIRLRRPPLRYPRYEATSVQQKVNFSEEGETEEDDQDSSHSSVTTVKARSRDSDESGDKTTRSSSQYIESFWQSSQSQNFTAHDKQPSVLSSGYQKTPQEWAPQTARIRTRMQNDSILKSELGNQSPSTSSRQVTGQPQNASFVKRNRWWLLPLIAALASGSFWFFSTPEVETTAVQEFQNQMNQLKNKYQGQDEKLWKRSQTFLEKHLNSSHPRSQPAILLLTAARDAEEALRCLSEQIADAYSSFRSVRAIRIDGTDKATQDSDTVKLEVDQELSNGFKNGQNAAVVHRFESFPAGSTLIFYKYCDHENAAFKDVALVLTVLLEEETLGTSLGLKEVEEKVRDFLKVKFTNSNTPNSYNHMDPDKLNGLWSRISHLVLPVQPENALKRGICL
The target in assay [20] is Alpha-bungarotoxin (Bungarus multicinctus) (UniProt P60615). In words: compounds binding labelled alpha-BTX control protein – biochemical, small-molecule microarray, Alexa647 label, 635/667 nm fluorescence, artefact control for SMM control protein annotation, profiling panel (AID 1117). Conditions: alpha-BTX-A647 binding fluorescence, higher = more signal.
Sequence of Alpha-bungarotoxin (Bungarus multicinctus) (P60615 whole entry, looked up): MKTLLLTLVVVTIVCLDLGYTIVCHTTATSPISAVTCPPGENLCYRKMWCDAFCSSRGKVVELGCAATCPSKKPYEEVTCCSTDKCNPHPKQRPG

Activity calls are given as the source filed them.

Sequence of Dickkopf-related protein 1 (Homo sapiens) (O94907 whole entry, looked up): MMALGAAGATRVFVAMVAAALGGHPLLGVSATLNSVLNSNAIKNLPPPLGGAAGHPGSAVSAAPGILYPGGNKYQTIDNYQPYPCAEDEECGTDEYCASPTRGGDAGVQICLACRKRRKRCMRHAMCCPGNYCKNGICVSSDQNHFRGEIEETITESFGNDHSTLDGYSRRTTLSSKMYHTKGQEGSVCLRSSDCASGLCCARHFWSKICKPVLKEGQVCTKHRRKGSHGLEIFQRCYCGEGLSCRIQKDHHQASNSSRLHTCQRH
Sequence of Epidermal growth factor receptor (Homo sapiens) (P00533 whole entry, looked up): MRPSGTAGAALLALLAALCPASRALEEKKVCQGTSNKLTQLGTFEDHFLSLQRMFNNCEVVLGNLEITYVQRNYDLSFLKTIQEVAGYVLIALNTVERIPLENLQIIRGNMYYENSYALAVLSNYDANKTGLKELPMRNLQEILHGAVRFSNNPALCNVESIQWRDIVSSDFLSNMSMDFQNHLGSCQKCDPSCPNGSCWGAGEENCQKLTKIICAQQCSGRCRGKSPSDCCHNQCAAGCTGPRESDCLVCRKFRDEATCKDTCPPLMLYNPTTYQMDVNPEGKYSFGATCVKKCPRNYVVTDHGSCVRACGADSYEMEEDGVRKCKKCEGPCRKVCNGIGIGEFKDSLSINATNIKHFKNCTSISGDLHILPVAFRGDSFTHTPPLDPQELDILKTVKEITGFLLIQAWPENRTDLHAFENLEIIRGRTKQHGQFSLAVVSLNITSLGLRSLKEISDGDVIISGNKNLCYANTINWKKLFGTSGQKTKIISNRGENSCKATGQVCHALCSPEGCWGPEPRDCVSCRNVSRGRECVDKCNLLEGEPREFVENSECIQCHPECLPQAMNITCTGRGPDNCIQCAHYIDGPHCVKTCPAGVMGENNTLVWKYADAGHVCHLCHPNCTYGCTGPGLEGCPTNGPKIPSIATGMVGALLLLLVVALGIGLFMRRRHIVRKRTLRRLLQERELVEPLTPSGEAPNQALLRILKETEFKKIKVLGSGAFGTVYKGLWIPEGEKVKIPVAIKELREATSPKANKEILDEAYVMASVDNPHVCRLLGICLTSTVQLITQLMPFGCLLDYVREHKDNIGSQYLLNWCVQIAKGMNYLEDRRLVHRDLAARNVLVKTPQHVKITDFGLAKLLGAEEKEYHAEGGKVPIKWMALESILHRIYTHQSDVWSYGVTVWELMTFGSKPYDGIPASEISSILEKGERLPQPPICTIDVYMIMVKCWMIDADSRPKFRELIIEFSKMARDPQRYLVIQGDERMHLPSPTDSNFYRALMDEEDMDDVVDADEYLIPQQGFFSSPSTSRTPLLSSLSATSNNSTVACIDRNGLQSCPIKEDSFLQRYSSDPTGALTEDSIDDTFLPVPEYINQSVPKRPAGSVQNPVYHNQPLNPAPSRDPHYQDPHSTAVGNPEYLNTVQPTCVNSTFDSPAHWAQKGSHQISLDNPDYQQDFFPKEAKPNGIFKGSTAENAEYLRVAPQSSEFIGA

Take `C=CCNC(=O)[C@@H]1[C@H]2C(=O)O[C@H](c3ccccc3)[C@H](c3ccccc3)N2[C@H](c2ccc(O)cc2)[C@@]12C(=O)Nc1ccccc12`: the composite z-score was 0.442 in assay [1]; -0.0741 in [2]; 0.363 in assay [3]; 0.237 in assay [5]; -0.608 in assay [6]; -1.14 in [7]. Also, the composite z-score in assay [8] is 0.133; in assay [9] it was 0.131; in [10] it was -0.287; in assay [11], 0.197; in assay [13], -1.01; in assay [14], 0.439. Further, the composite z-score in [15] was 0.259; in assay [16], -0.0758; in [17], 0.0756; in assay [18], 0.955; in assay [19], -0.0205; in assay [20], 1.33. Further, the z-score was 0.633 (inactive) in [4] and -0.603 in assay [12].

For `C=CC[C@@]1(C(=O)NCc2ccccc2)N=C(c2ccc(OCCCO)cc2)O[C@@H]1c1ccccc1`, the composite z-score in [1] was 1.54; in assay [2], 0.787; in assay [3], 1.31; in assay [5] it was -0.28; in assay [6] it was 0.659; in assay [7], -1.08. For the same compound, the composite z-score in assay [8] is -0.571; in [9] it was -0.918; in [10], 0.997; in [11] it was 0.483; in [13], -0.762; in [14] it was 1.68. Moreover, the composite z-score in assay [15] was 0.369; in assay [16] it was -0.101; in assay [17], 0.123; in assay [18], 0.49; in [19], 1.68; in assay [20], 1.1. The z-score is -1.19 (inactive) in assay [4] and -3.03 in [12].

With `C#CCN1C(C(=O)OCC)OC[C@H]1c1ccccc1` (stereo not given in full), the composite z-score was 0.312 in assay [1]; 0.461 in assay [2]; -0.502 in assay [3]; 0.388 in [5]; -0.0229 in assay [6]; 0.421 in [7]. Moreover, the composite z-score in assay [8] is 0.901; in assay [9], 0.428; in assay [10], -0.352; in assay [11], 1.35; in assay [13], 0.677; in assay [14], -0.128. Moreover, the composite z-score in assay [15] was -0.605; in assay [16], -0.175; in [17] it was -0.167; in assay [18] it was -0.21; in assay [19] it was 1.49; in assay [20], 0.327. For the same compound, the z-score in [4] was -0.577 (inactive); in assay [12] it was -0.354.

For `C=CCNC(=O)[C@@H]1[C@H]2C(=O)O[C@H](c3ccccc3)[C@H](c3ccccc3)N2[C@H](c2ccc(O)cc2)[C@@]12C(=O)N(C(=O)OCCOC)c1ccc(C#Cc3ccc(OC)cc3)cc12`, the composite z-score was 1.12 in assay [1]; 0.51 in assay [2]; -0.382 in [3]; 0.793 in [5]; 1.3 in [6]; 0.541 in assay [7]. Also, the composite z-score is 0.62 in assay [8]; 1.12 in assay [9]; -0.071 in assay [10]; 1.13 in [11]; 0.638 in assay [13]; 1.75 in assay [14]. The composite z-score is 0.185 in assay [15]; -0.0368 in [16]; -0.0011 in assay [17]; 0.315 in assay [18]; 1.13 in assay [19]; 0.579 in assay [20]. For the same compound, the z-score was -1.16 (inactive) in assay [4] and -1.77 in [12].

Regarding `C#CCOc1ccc(C[C@H]2C(=O)O[C@H](Cc3ccccc3)[C@H](/C=C/C3CC3)N2CC#C)cc1`, the composite z-score was 1.32 in [1]; -0.162 in [2]; -0.0338 in assay [3]; -0.425 in assay [5]; -0.526 in [6]; -0.925 in [7]. For the same compound, the composite z-score in assay [8] is -0.566; in assay [9], -0.175; in assay [10] it was 0.809; in assay [11], -0.462; in [13], -0.36; in assay [14], -0.491. Moreover, the composite z-score is -0.685 in [15]; -0.176 in [16]; -0.153 in assay [17]; -0.433 in [18]; 0.204 in assay [19]; 0.0192 in assay [20]. Besides, the z-score in assay [4] is -1.18 (inactive); in assay [12] it was -2.14.
